According to PubChem BioAssay (NCI):
This is part of a sample that, as a whole, favours compounds with a hit. Of some 83,000 tested, about 20% had one in any assay.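 96-well plates, one dose, 48 hours. Percent growth reported; active if below 10.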

Assays:
Experiment in all cases: NCI-60 one-dose screen, 48 h (100 = growth as untreated, 0 = no growth, -100 = all killed)
Settings in all cases: 10 µM unless noted
[1] = test system: T-47D breast
[2] = test system: BT-549 breast
[3] = test system: MDA-MB-435 melanoma
[4] = test system: SW-620 colon
[5] = test system: MCF7 breast
[6] = test system: HCT-116 colon
[7] = test system: HCC-2998 colon
[8] = test system: KM12 colon

Measured: growth

Cc1cc(C(=O)NN)c(C#N)c(=O)[nH]1
inactive: [1] 96.3% | [2] 109% | [3] 119% | [4] 102% | [5] 93% | [6] 100% | [7] 112% | [8] 122%

CC1(C)OC(=O)CC1=O
inactive: [1] 82% | [2] 98.1% | [3] 104% | [4] 100% | [5] 99.3% | [6] 103% | [7] 100% | [8] 102%

C=CCOc1ccc(Cl)cc1Cl
inactive: [1] 103% | [2] 101% | [3] 102% | [4] 107% | [5] 105% | [6] 104% | [7] 114% | [8] 109%

CCC(=O)C1C(=O)c2ccccc2C1=O
inactive: [1] 113% | [2] 103% | [3] 104% | [4] 113% | [5] 105% | [6] 107% | [7] 106% | [8] 105%

C#CC(O)c1ccccc1 (stereo not drawn)
inactive: [1] 99.9% | [2] 106% | [3] 108% | [4] 102% | [5] 99.1% | [6] 102% | [7] 125% | [8] 107%

CC(=O)Nc1ccc(O)c(C)c1
inactive: [1] 95.9% | [2] 112% | [3] 108% | [4] 106% | [5] 99.9% | [6] 99.1% | [7] 106% | [8] 106%

Cc1cc(=O)n(Nc2ccccc2)c(O)c1C#N
inactive: [1] 92% | [2] 107% | [3] 108% | [4] 98.6% | [5] 98.4% | [6] 101% | [7] 112% | [8] 92.9%

CS(=O)CC(=N\O)/C(CS(C)=O)=N\O (stereo not drawn)
inactive: [1] 108% | [2] 106% | [3] 106% | [4] 101% | [5] 90.7% | [6] 102% | [7] 105% | [8] 102%

O=C(NCc1ccco1)Nc1cccc2c(NC(=O)NCc3ccco3)cccc12
inactive: [1] 69.2% [100 µM] | [2] 57.1% [100 µM] | [3] 40% [100 µM] | [4] 23.1% [100 µM] | [5] 60.1% [100 µM] | [6] 15% [100 µM] | [7] 74.5% [100 µM] | [8] 61.1% [100 µM]

CCOC(=O)/C(O)=C(\C=N\C(=S)Nc1ccc(Cl)c(Cl)c1)C(=O)OCC
inactive: [1] 58.3% | [2] 100% | [3] 87.1% | [4] 104% | [5] 81% | [6] 101% | [7] 87.9% | [8] 100%

CCCCCCCCCCCCCCCCCCSC(=N)N
inactive: [1] 90% | [2] 104% | [3] 84.7% | [4] 46.3% | [5] 51.7% | [6] 66.6% | [7] 45.2% | [8] 64.5%

CCNCC(C)(C)O
inactive: [1] 104% | [2] 105% | [3] 106% | [4] 106% | [5] 97.1% | [6] 101% | [7] 109% | [8] 113%

COc1cc(-c2ccc(NC(=O)CC(C)=O)c(OC)c2)ccc1NC(=O)CC(C)=O
inactive: [1] 108% | [2] 83.6% | [3] 105% | [4] 104% | [5] 106% | [6] 105% | [7] 100% | [8] 106%

COC(c1ccc2c(c1)OCO2)C(C)Br (stereo not drawn)
inactive: [1] 71.8% | [2] 104% | [3] 90% | [4] 94.9% | [5] 110% | [6] 88.5% | [7] 105% | [8] 93.5%

CN(C)c1ccc(O)c2c1CC1CC3C(N(C)C)C(=O)C(C(N)=O)=C(O)C3(O)C(=O)C1=C2O (stereo not drawn)
inactive: [1] 50.5% | [2] 29.2% | [3] 44.8% | [4] 47.8% | [5] 53.4% | [6] 34.1% | [7] 49.7% | [8] 50%

CC(=O)N(C)N=Nc1ccc(C)cc1
inactive: [1] 102% | [2] 90.1% | [3] 103% | [4] 98.6% | [5] 106% | [6] 101% | [7] 91.5% | [8] 118%
